Screening results deposited in PubChem by National Center for Advancing Translational Sciences (NCATS).
Tb PFK inh: blocks T. brucei phosphofructokinase; O15648; T. brucei PFK, ADP-Glo luminescence; Potency, µM (top dose mostly 57.5 µM), for inactives: at the top dose activity, negative = inhibition, actives largely listed as inhibitors; 0.17% of 330,000 active; AID 485367;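 also: 0% = uninhibited 1x PFK enzyme wells and -100% = no-enzyme wells; nearly all actives have a fitted effect of over 60% in size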
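Activity is normalized to no-enzyme wells (full inhibition) and 1.25 nM enzyme wells (no inhibition). Reaction: 0.5 mM F6P, 0.1 mM ATP, 45 min RT, ADP-Glo luminescence; concentration-response curves fitted and classed by quality.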
BRCA1 expr up: activators of BRCA1 expression | AID 624202 | Potency, µM (series often up to 46.1 µM), for inactives: top-dose activation, most hits filed as activators | 1.1% of 380,000 active | MCF7-BRCA1-FFLuc reporter, luminescence, 48 h; response scale: scaled: vehicle 0%, 10 µM genistein 100%; also: nearly all actives have a fitted effect of over 80% in size
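Compounds are tested at multiple concentrations on MCF7 BRCA1-luciferase reporter cells seeded at 2000 per well; after 48 h, a single luminescence end-point is taken and curves fitted to the normalized data.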
VDR inhibitor: blocks the human vitamin D receptor; P11473; VDR-SRC2-3 peptide fluorescence polarization, 2 h; Potency, µM, for inactives: max response, negative = inhibition, most hits filed as inhibitors; 0.93% of 400,000 active; AID 504847; also: % is scaled to controls: 0 for no effect and ±100 for the full control effect
Target sequence (P11473 whole entry, looked up): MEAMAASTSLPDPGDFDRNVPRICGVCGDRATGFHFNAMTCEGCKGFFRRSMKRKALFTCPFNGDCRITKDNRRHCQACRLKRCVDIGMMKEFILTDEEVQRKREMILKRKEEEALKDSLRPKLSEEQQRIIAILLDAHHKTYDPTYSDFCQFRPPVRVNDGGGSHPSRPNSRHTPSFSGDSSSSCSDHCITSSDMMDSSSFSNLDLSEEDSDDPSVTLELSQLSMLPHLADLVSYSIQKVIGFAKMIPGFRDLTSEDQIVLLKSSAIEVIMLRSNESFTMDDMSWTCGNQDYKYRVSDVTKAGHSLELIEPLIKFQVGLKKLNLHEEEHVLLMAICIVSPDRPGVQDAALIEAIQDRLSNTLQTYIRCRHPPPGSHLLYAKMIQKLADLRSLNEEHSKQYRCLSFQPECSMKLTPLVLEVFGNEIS
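The screen uses fluorescence polarization to detect compounds that interfere with recruitment of the SRC2-3 coactivator peptide to VDR; plates are read after 2 h at room temperature.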
PLK1 PBD inh: PLK1 (human) polo-box domain binding inhibition. P53350. AID 720504. Plk1 PBD binding of FITC phosphopeptide, fluorescence polarization. Potency, µM, for inactives: max response, negative = inhibition, actives largely listed as inhibitors. 2.8% of 360,000 active; also: series mostly up to about 57 µM; % is scaled to controls: 0 for no effect and ±100 for the full control effect; nearly all actives have a fitted effect of over 65% in size
TbPYK confirm: Trypanosoma brucei pyruvate kinase inhibition, cherry-pick confirmation; shares compounds with PLK1 PBD inh; recombinant TbPYK, Kinase-Glo ATP luminescence; Potency, µM (highest dose often 76.9 µM), for inactives: at the highest dose activity change, negative = inhibition, most hits filed as inhibitors; 67% of 890 active; also: % is scaled to controls: 0 for no effect and ±100 for the full control effect; nearly all actives have a fitted effect of over 70% in size
TbPYK ADP-Glo: orthogonal confirmation of Trypanosoma brucei pyruvate kinase inhibitors; AID 720584; Potency, µM (top dose mostly 76.9 µM), for the others: at the highest dose activity change, negative = inhibition, hits mostly inhibitors; shares compounds with PLK1 PBD inh; 62% of 890 active; recombinant TbPYK, ADP-Glo luminescence, 60 min; also: % is scaled to controls: 0 for no effect and ±100 for the full control effect; nearly all actives have a fitted effect of over 75% in size
* hit, by the source's call; u = inconclusive; x = no result shown. Compounds with a hit are over-represented: about 3.9% of the library has one in this group of screens. Calls follow the shape of the dose curve; as a rule, active = well fitted curve in the direction sought with a large enough effect; inconclusive = small, poorly fitted or top-dose-only effect, or another doubt; inactive = no such curve, though single readings can be large; an effect the other way counts as inactive or inconclusive. Potency is read from the fitted curve at half-maximal effect.

SMILES	Tb PFK inh	BRCA1 expr up	VDR inhibitor	PLK1 PBD inh	TbPYK confirm	TbPYK ADP-Glo
O=C1C=CC(=O)N1c1ccc(OC(F)F)cc1	u	-91.2%	15.8µM*	3.36µM*	-13.3%	-8.2%
CC1=C/C(=C(\c2cc(C)c(O)c(Br)c2)c2ccccc2S(=O)(=O)O)C=C(Br)C1=O	u	-86.5%	131.5%	-14.1%	12.6µM*	13.3%
CC(=O)C1=C(C)NC(SCC(N)=O)=C(C#N)C1C (centres undefined)	-6.9%	-3.9%	u	21.2µM*	u	u
CCC(=O)N1CCn2c1nc1ccccc12	-2.2%	2.6%	-6.6%	-7.1%	x	x
Cc1cc(=O)n(CC(=O)NCc2ccc(OC(C)C)cc2)c2c1c(C)nn2-c1cccc(F)c1	x	x	8.0%	x	x	x
Fc1cccc(NC(=S)NNc2c3ccccc3nc3ccccc23)c1	-2.5%	-68.7%	5.9%	-1.5%	x	x
O=C(NCc1ccccc1)C1c2ccccc2OCC(=O)N1Cc1ccco1 (centres undefined)	x	-3.0%	x	-2.0%	x	x
CCOC(=O)C1CCCN(C(=O)c2ccc(-c3ccc([N+](=O)[O-])cc3)o2)C1 (centres undefined)	-0.1%	33.2%	u	29.9µM*	u	u
O=C(O)CNC(=O)c1ccc(OC(F)F)cc1	-0.8%	-49.1%	12.1%	1.4%	x	x
CC1CC(NC(=O)CC#N)CC(C)(C)C1 (centres undefined)	-7.5%	-8.5%	-4.9%	2.4%	x	x
Cc1c(NS(=O)(=O)c2ccc(C(C)(C)C)cc2)c(=O)n(-c2ccccc2)n1C	x	x	6.4%	x	x	x
CCOC(=O)c1c(C)oc2ccc(O)c(CN3CCCCC3)c12	1.5%	-1.2%	1.3%	1.8%	x	x
Clc1ccc(CSc2nccn2Cc2ccccc2)cc1	-4.8%	-36.2%	1.9%	-2.5%	1.26µM*	1.12µM*
O=S(=O)(c1ccc2nc(-c3ccco3)c(-c3ccco3)nc2c1)N1CCOCC1	-4.5%	-4.4%	-23.1%	u	20µM*	25.1µM*
COc1ccc(CN(C)C2CCN(C)CC2)cc1OC	0.8%	14.8%	-2.5%	-7.0%	x	x
NS(=O)(=O)c1ccc(NC(=O)Cc2cccs2)cc1	0.4%	2.4%	8.5%	1.2%	x	x
CN(C)c1ccc(/C=C/c2ccnc3ccc(-c4ccccc4)cc23)cc1	x	-7.8%	x	x	x	x
COc1ccc(C(NC(=O)C2CCN(C/C=C/c3ccc(OC(C)=O)c(OC)c3)CC2)c2ccccn2)cc1 (centres undefined)	x	7.8%	x	-2.0%	x	x
CCCN1C(=O)S/C(=C\c2ccc(N3CCOCC3)o2)C1=O	u	-19.7%	31.6µM*	105.4%	u	39.8µM*
Cc1ccc(N=c2ssnc2Cl)cc1	-15.8%	0.4%	28.2µM*	1.68µM*	6.31µM*	8.91µM*
CC1(C(=O)Nc2ccc3c(c2)OCCO3)CCC(=O)N1CCc1c[nH]c2ccccc12 (centres undefined)	x	2.2%	x	-12.3%	x	x
CCOC(=O)c1c(NS(=O)(=O)c2ccc(Br)cc2)sc2c1CCC2	x	-77.6%	-27.1%	21.2µM*	35.5µM*	u
O=C(O)c1ccc2nc(-c3ccco3)c(-c3ccco3)nc2c1	u	-2.6%	u	11.9µM*	14.1µM*	15.8µM*
Cc1cc(Cl)ccc1Nc1nc(NCc2ccco2)nc2nccnc12	x	-20.8%	-13.1%	x	x	x
CN(Cc1cccc(C(F)(F)F)c1)C(=O)[C@H]1O[C@@H](n2ccc(N)nc2=O)[C@H](O)[C@@H]1O	x	14.6%	x	3.1%	x	x
SMILES	Tb PFK inh	BRCA1 expr up	VDR inhibitor	PLK1 PBD inh	TbPYK confirm	TbPYK ADP-Glo
CCCOc1ccccc1C1Oc2nc(SC)nnc2-c2ccccc2N1C(C)=O (centres undefined)	x	-11.7%	-7.8%	x	x	x
Cc1cccc(-c2nc(SCc3cc(=O)c4c(C)cc(C)cc4[nH]3)n[nH]2)c1	x	x	14.9%	x	x	x
COc1ccc(S(=O)(=O)N2CCOC2CNC(=O)C(=O)NCc2ccc3c(c2)OCO3)cc1C (centres undefined)	x	-3.9%	x	-2.2%	x	x
CCc1ccc2[nH]c(=O)c(CN(Cc3ccco3)Cc3nnnn3Cc3ccco3)cc2c1	x	-46.4%	-24.1%	x	x	x
O=[N+]([O-])c1cccc(CON=Cc2cc(Cl)ccc2O)c1	x	8.2%	x	-5.3%	x	x
CCOC(=O)C1(CC)CC(CSc2nc3ccccc3[nH]2)OC1=O (centres undefined)	-6.9%	-12.3%	11.3%	2.3%	x	x
O=C(O)c1ccc2nc3c(nc2c1)-c1ccccc1C3=O	-0.1%	15.4%	u	29.9µM*	20µM*	u
O=S(=O)(O)c1cc(O)c(N=Nc2ccc(O)cc2O)c2ccccc12	x	-42.1%	52.3%	u	11.2µM*	u
COC1=C(OC)C(=O)C(Sc2ccc3ccccc3c2)=CC1=O	x	-88.6%	8.91µM*	0.752µM*	0.355µM*	2.24µM*
COc1ccc(OC)c(C2CC(=O)N3CN(c4ccccc4F)CSC3=C2C#N)c1 (centres undefined)	-16.4%	-2.6%	35.5µM*	u	5.01µM*	10µM*
COCCN(C(=O)c1ccc(C)c(S(=O)(=O)N2CCOCC2)c1)c1c(N)n(CC(C)C)c(=O)[nH]c1=O	x	2.3%	-3.2%	-6.3%	x	x
CCOC(=O)C1CCN(S(=O)(=O)c2ccc(N3CCCCS3(=O)=O)cc2)CC1	x	x	10.3%	x	x	x
CCOC(=O)c1cccc(NC(=O)NCc2cccn2Cc2ccccc2)c1	x	x	0.5%	x	x	x
Cc1cnc(CNc2ccnc(-c3ccc(C(=O)N(C)C)cc3)n2)cn1	x	x	9.4%	x	x	x
CCNC1=C(Cl)C(=O)c2ccccc2C1=O	7.4%	-74.9%	-9.1%	-4.1%	x	x
O=C1C2C(C(=O)N1/N=C/c1ccc(N3CCCCC3)o1)C1C=CC2C12CC2 (centres undefined)	-3.8%	8.0%	89.1µM*	-4.1%	28.2µM*	31.6µM*
CCN(CC)c1ccc(NC(=O)Cn2cc3c(n2)CCC(C)C3)c(C)c1 (centres undefined)	-1.9%	-23.1%	1.0%	0.3%	22.4µM*	u
O=C(CSc1nnc(CNC(=O)c2ccccc2)o1)NCc1ccc2c(c1)OCO2	-0.6%	-6.7%	0.4%	-13.1%	x	x
O=C(C[n+]1csc2ccccc21)c1ccc(I)cc1	x	-19.9%	x	x	x	x
CCOC(=O)c1ccc2c(c1)C1C=CCC1C(C(=O)OCC)N2 (centres undefined)	-3.3%	-39.7%	-3.2%	-17.3%	-26.7%	-16.2%
COc1ccc(CCN2C(=O)C=CC2=O)cc1OC	x	-82.7%	u	6.7µM*	4.47µM*	5.62µM*
CC1(C)CC(=O)C=C(c2cccc(OC(=O)c3ccc(-c4ccccc4)cc3)c2)C1=O	x	46.6%	x	-10.7%	x	x
CC(=O)Nc1ccc(S(=O)(=O)NNc2cccc(C)c2)cc1	u	22.7%	79.4µM*	11.9µM*	u	17.8µM*
COc1ccccc1-n1c(=S)[nH]c2c(sc(=S)n2-c2ccccc2)c1=O	5.2%	0.0%	-13.7%	-15.6%	31.6µM*	17.8µM*
CC(=O)N1CC(C)Sc2ccc(S(=O)(=O)NCc3ccc(F)cc3)cc21 (centres undefined)	-2.0%	-5.1%	8.0%	-11.4%	x	x
